PubChem BioAssay (NCI)
Where “and” joins values, the source holds several entries; their conditions need not be identical. Equal values may be shown once. Compounds without any hit were thinned out: in the full panel of roughly 79,000, 15% have a hit. A structure can be active in one record and inactive in another. Calls of active or inactive are those of the source. No stated cut-off is given here; in the data, active means growth inhibition above about 70%; inactive means the rest.

How the values were obtained:
[1] = NCI Yeast Anticancer Drug Screen. Data for the rad50 strain (AID 155);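 further: 0% = growth of vehicle-only cultures of the same strain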; settings: S. cerevisiae rad50 strain growth inhibition, stronger effect = higher value
Outline: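 Cells are treated with compound, grown, and their growth is then scored against vehicle-only cultures of the same repair-deficient yeast strain.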

[2] = NCI Yeast Anticancer Drug Screen. Data for the mec2-1 strain (AID 157); settings: S. cerevisiae mec2-1 strain, stronger effect = higher value
Outline: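 Test agents were screened against the mec2-1 yeast strain, with defined DNA repair or cell cycle alteration. Growth was scored as inhibition against vehicle-only controls.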

[3] = NCI Yeast Anticancer Drug Screen. Data for the sgs1 mgt1 strain (AID 161);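 further: 0% = growth of cultures given vehicle only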; settings: S. cerevisiae sgs1 mgt1 strain, stronger effect = higher value
Outline: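 Genetically altered yeast, compound exposure, growth inhibition relative to vehicle.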

[4] = NCI Yeast Anticancer Drug Screen. Data for the cln2 rad14 strain (AID 165);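 further: 0% = growth equal to vehicle treated cultures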; settings: S. cerevisiae cln2 rad14 strain, stronger effect = higher value
Outline: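 Growth of compound-exposed yeast (cln2 rad14 genotype) measured and expressed as inhibition relative to vehicle.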

[5] = NCI Yeast Anticancer Drug Screen. Data for the bub3 strain (AID 167); settings: S. cerevisiae bub3 mutant strain, stronger effect = higher value
Outline: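 Part of a panel of yeast mutants defective in DNA damage repair or cell cycle regulation. Each strain is grown with compound, and inhibition is calculated relative to solvent-treated cultures.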

[6] = NCI Yeast Anticancer Drug Screen. Data for the mlh1 rad18 strain (AID 175); settings: S. cerevisiae mlh1 rad18 strain growth inhibition, stronger effect = higher value
Outline: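 In this whole-cell yeast screen, a strain with altered DNA damage repair is challenged with compound, and its growth is measured against matched vehicle-treated controls.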

[7] = at 5.0 µM (retest, dose inferred, filed as 0.5)
[8] = at 50.0 µM (retest, dose inferred, filed as 5.0)

SMILES	growth inhibition [1, 7]	growth inhibition [1, 8]	growth inhibition ([1]; at 50.0 µM)	growth inhibition [2, 7]	growth inhibition [2, 8]	growth inhibition ([2]; at 50.0 µM)	growth inhibition [3, 7]	growth inhibition [3, 8]	growth inhibition ([3]; at 50.0 µM)	growth inhibition [4, 7]	growth inhibition [4, 8]	growth inhibition ([4]; at 50.0 µM)	growth inhibition [5, 7]	growth inhibition [5, 8]	growth inhibition ([5]; at 50.0 µM)	growth inhibition [6, 7]	growth inhibition [6, 8]	growth inhibition ([6]; at 50.0 µM)
NC(=O)/C=C/C(=O)O (tested in a mixture with another compound)	0% (inactive)	1% (inactive)	-5.5% (inactive)	2% (inactive)	-1% (inactive)	66.5% (inactive)	0% (inactive)	3% (inactive)	7.2% (inactive)	1% (inactive)	1% (inactive)	23.1% (inactive)	-7% (inactive)	-4% (inactive)	95.7% (active)	-1% (inactive)	2% (inactive)	17.5% (inactive)
Cn1cc(/C=C/[N+](=O)[O-])c2ccccc21	7% (inactive)	95% (active)	97.1% (active)	-2% (inactive)	96% (active)	97.3% (active)	2% (inactive)	97% (active)	98.4% (active)	26% (inactive)	98% (active)	96.5% (active)	22% (inactive)	97% (active)	97.7% (active)	19% (inactive)	97% (active)	97.3% (active)
C[CH2][Sn]([CH2]C)([CH2]C)[O]C(=O)CO	9% (inactive)	98% (active)	82.2% (active)	10% (inactive)	99% (active)	87% (active)	17% (inactive)	98% (active)	86.6% (active)	-11% (inactive)	93% (active)	55.4% (inactive)	7% (inactive)	98% (active)	86.8% (active)	12% (inactive)	98% (active)	84.9% (active)
ClC1=C(Cl)C2(Cl)C(C3CO3)CC1(Cl)C2(Cl)Cl (stereo not given)	0% (inactive)	10% (inactive)	76.1% (active)	-1% (inactive)	11% (inactive)	69.3% (inactive)	-2% (inactive)	12% (inactive)	90.8% (active)	-12% (inactive)	-13% (inactive)	34.4% (inactive)	4% (inactive)	28% (inactive)	89.7% (active)	0% (inactive)	18% (inactive)	55.9% (inactive)
Oc1cc(Cl)c(Cl)cc1Cl	30% (inactive)	98% (active)	98.5% (active) and 53% (inactive)	12% (inactive)	99% (active)	98.8% (active) and 98.6% (active)	17% (inactive)	99% (active)	99.1% (active) and -3.1% (inactive)	0% (inactive)	99% (active)	97.5% (active) and 96.4% (active)	-2% (inactive)	99% (active)	98.1% (active) and 97.2% (active)	18% (inactive)	100% (active)	98.8% (active) and 52.5% (inactive)
Nc1nc(N)c(-c2ccc(Cl)c(Cl)c2)c(CCc2ccc(CNC(=O)c3cc(S(=O)(=O)F)ccc3Cl)cc2)n1	-4% (inactive)	49% (inactive)	50.5% (inactive)	-4% (inactive)	54% (inactive)	96% (active)	-3% (inactive)	50% (inactive)	66.8% (inactive)	-7% (inactive)	47% (inactive)	12.5% (inactive)	-2% (inactive)	45% (inactive)	74.7% (active)	-3% (inactive)	53% (inactive)	94.5% (active)
O=[N+]([O-])c1c(Cl)sc(Cl)c1[N+](=O)[O-]	99% (active)	99% (active)	99.7% (active)	100% (active)	100% (active)	99.7% (active)	99% (active)	99% (active)	99.5% (active)	99% (active)	99% (active)	99.8% (active)	100% (active)	100% (active)	99.7% (active)	99% (active)	99% (active)	99.7% (active)
O=[C-]CCCCCC[C-]=O.[C-]#[O+].[C-]#[O+].[C-]#[O+].[C-]#[O+].[Fe+6].[Fe+6].[c-]1[c-][c-][cH-][c-]1.[c-]1[c-][c-][cH-][c-]1	9% (inactive)	97% (active)	97.9% (active)	13% (inactive)	97% (active)	98.5% (active)	1% (inactive)	98% (active)	96.8% (active)	1% (inactive)	97% (active)	97.8% (active)	-4% (inactive)	97% (active)	99% (active)	5% (inactive)	98% (active)	93.1% (active)
O=C1[O][Hg][c]2cccc3cccc1c23	99% (active)	99% (active)	98.3% (active)	100% (active)	99% (active)	99% (active)	99% (active)	99% (active)	98.9% (active)	89% (active)	99% (active)	98.2% (active)	100% (active)	58% (inactive)	98.2% (active)	100% (active)	99% (active)	97.5% (active)
CCCC[CH2][Sn]([CH2]CCCC)[CH2]CCCC.CCCC[CH2][Sn]([CH2]CCCC)[CH2]CCCC	78% (active)	99% (active)	99.2% (active)	61% (inactive)	100% (active)	99.5% (active)	67% (inactive)	100% (active)	99.5% (active)	8% (inactive)	99% (active)	98.8% (active)	20% (inactive)	100% (active)	98.8% (active)	46% (inactive)	100% (active)	99.1% (active)
O=c1c2ccccc2[se]n1-c1ccccc1	6% (inactive)	29% (inactive)	70.2% (active)	-12% (inactive)	32% (inactive)	88.8% (active)	-4% (inactive)	23% (inactive)	81.3% (active)	-19% (inactive)	26% (inactive)	66.6% (inactive)	-15% (inactive)	21% (inactive)	4.2% (inactive)	-12% (inactive)	62% (inactive)	86% (active)
O=[As]c1ccc([N+](=O)[O-])cc1 (stereo not given)	80% (active)	100% (active)	99.6% (active)	89% (active)	100% (active)	99.7% (active)	39% (inactive)	99% (active)	99.7% (active)	58% (inactive)	98% (active)	98.9% (active)	99% (active)	100% (active)	99.3% (active)	89% (active)	99% (active)	99.5% (active)
C[C@]12CC[C@H](OC(=O)COc3ccc(N(CCCl)CCCl)cc3)C[C@@H]1CC[C@@H]1[C@@H]2CC[C@]2(C)NC(=O)CC[C@@H]12	17% (inactive)	50% (inactive)	70% (active)	7% (inactive)	11% (inactive)	49.2% (inactive)	19% (inactive)	57% (inactive)	19.1% (inactive)	17% (inactive)	36% (inactive)	5.4% (inactive)	22% (inactive)	59% (inactive)	16.1% (inactive)	25% (inactive)	48% (inactive)	8.2% (inactive)
Cl[C](Cl)(Cl)[Hg][c]1ccccc1	99% (active)	99% (active)	88% (active)	100% (active)	99% (active)	93.8% (active)	100% (active)	99% (active)	92.7% (active)	99% (active)	99% (active)	91.7% (active)	99% (active)	99% (active)	91.8% (active)	99% (active)	99% (active)	91.5% (active)
CC1CCC2(NC1)OC1CC3C4CC=C5CC(O)CCC5(C)C4CCC3(C)C1C2C (stereo not given)	78% (active) and -4% (inactive)	98% (active) and 99% (active)	90.8% (active) and 98.2% (active)	56% (inactive) and 13% (inactive)	99% (active) and 98% (active)	93% (active) and 99.3% (active)	92% (active) and -3% (inactive)	99% (active)	91.8% (active) and 99% (active)	72% (active) and -17% (inactive)	99% (active) and 98% (active)	87.5% (active) and 98.5% (active)	93% (active) and 39% (inactive)	99% (active)	90.2% (active) and 99.1% (active)	77% (active) and 4% (inactive)	98% (active) and 99% (active)	89% (active) and 98.8% (active)
